# NIH3T3 tox = Cytotoxic Profiling in NIH 3T3 Cell Line of Diverse Libraries Using Quantitative High-Throughput Screening; Potency, µM (top dose mostly 96.7 µM), inactives show top-dose activity change, negative = cytotoxicity, hits mostly inhibitors; NIH 3T3 viability, CellTiter-Glo ATP luminescence, 48-72 h; 4.3% of 94,000 active; also: nearly all actives have a fitted effect of over 55% in size
#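 ATP-dependent luminescence (CellTiter-Glo) served as the viability signal for NIH 3T3 cells treated with compound for 48 or 72 hr at 37 °C.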
# hNpr1 antagonist = Natriuretic polypeptide receptor (hNpr1) antagonism - Primary qHTS; Atrial natriuretic peptide receptor 1 (Homo sapiens), P16066; HEK293 hNpr1 GloSensor cGMP, ANP-stimulated luminescence; Potency, µM (doses to about 46.3 µM), for inactives: at the top dose activity change, negative = inhibition, most hits filed as inhibitors; 1.6% of 76,000 active; calls by dose curve; also: nearly all actives have a fitted effect of over 60% in size
#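 Compound pre-incubated 30 min at room temperature on GloSensor-loaded HEK293 cells stably carrying hNpr1 and the pGS-40F cGMP biosensor. Stimulation uses hNppA at 0.1 nM final; luminescence is taken at baseline and 20 min post-agonist.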
# HEK cytotox = Cytotoxic Profiling in HEK 293 Cell Line of Diverse Libraries Using Quantitative High-Throughput Screening; HEK 293 viability, ATP luminescence (CellTiter-Glo), 48-72 h; Potency, µM (titrated, usually from 115 µM), for the others: top-dose activity change, negative = cytotoxicity, hits mostly inhibitors; 6.6% of 94,000 active; AID 1345083, 2018; also: nearly all actives have a fitted effect of over 60% in size
#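 Pintool-delivered compounds were incubated with HEK 293 cells (250 cells/well) at 37 degree Celsius for 48 or 72 hr. ATP-dependent luminescence (CellTiter-Glo) then reported remaining viable cells.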
# FLuc inh = Firefly luciferase inhibition profiling of diverse chemical library using quantitative high-throughput screening; Luciferin 4-monooxygenase (Photinus pyralis), P08659; purified P. pyralis luciferase, luminescence, biochemical; Potency, µM (titrated, usually from 115 µM), actives largely listed as inhibitors; 2.5% of 76,000 active; AID 1347043, 2019; also: nearly all actives have a fitted effect of over 65% in size
# Target sequence (P08659 whole entry, looked up): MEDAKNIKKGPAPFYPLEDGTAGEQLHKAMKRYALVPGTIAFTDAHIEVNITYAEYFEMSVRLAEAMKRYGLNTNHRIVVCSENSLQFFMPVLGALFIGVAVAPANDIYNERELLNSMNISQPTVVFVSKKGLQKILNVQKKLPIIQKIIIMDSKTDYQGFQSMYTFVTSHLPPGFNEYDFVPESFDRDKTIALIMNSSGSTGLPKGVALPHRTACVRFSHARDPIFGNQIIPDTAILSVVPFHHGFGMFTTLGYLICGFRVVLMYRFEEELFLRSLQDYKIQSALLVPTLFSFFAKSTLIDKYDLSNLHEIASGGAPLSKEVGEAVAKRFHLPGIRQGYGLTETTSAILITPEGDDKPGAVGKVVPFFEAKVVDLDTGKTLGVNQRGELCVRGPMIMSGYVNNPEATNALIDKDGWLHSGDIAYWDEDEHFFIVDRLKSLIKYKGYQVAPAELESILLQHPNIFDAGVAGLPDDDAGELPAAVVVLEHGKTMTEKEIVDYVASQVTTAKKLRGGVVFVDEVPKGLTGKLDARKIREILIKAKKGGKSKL
#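 Biochemical qHTS: compound (6-point titration) added to 10uM D-luciferin plus 10uM ATP in Tris acetate pH 7.5 buffer with Mg, Tween-20 and BSA, then purified enzyme at 10nM; light output imaged.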
# Numbers without * were called inactive; i = inactive; u = inconclusive; x = no result shown; [ ] = another dose, or the depositor's remark. Sampled rows, rich in hits. Any-hit rate of the full collection: about 11%. Unless noted, calls follow the shape of the dose curve; as a rule, active = well fitted curve in the direction sought with a large enough effect; inconclusive = small, poorly fitted or top-dose-only effect, or another doubt; inactive = no such curve, though single readings can be large; an effect the other way counts as inactive or inconclusive. % is scaled to controls: 0 for no effect and ±100 for the full control effect; potency is read from the fitted curve at half-maximal effect.
SMILES,NIH3T3 tox,hNpr1 antagonist,HEK cytotox,FLuc inh
O=C1CCN(C(=O)C2COc3ccccc3O2)CCCOCCN1 (centres undefined),u,4.0%,u,i
Cc1nc(C(=O)N2CCOc3c(O)cc(-c4cccc(Cl)c4)cc3C2)c(C)o1,u,u,39.8µM*,i
O=C(Nc1cccc(Cl)c1)c1cc2n(n1)CC(c1ccc3c(c1)OCO3)OC2 (centres undefined),u,-27.9%,u,i
Cn1c2c(c3cc(F)ccc31)CN(C(=O)Nc1ccc(Cl)cc1)CC2,28.2µM*,-14.7%,u,25.1µM*
COc1ccc(C2(C(=O)N3CCc4nn(Cc5ccccc5)c(=O)n4CC3)CC2)cc1,-13.0%,x,3.2%,x
C#CCN(C)C(=O)[C@@H](C)C1CC[C@@]2(C)Cc3sc(NCCCC)nc3[C@@H](C)[C@@H]2[C@H]1O (some centres undefined),u,-20.1%[70.6 µM],u,17.8µM*
Cc1ccc(Nc2ccnc(N3CCCC3C(=O)NC3CC3)n2)cc1 (centres undefined),-18.6%,x,u,x
CNC(=O)CCn1ncc2cc(OC3CCc4cccc(-c5cnn(C)c5)c43)ccc21 (centres undefined),u,1.3%[70.6 µM],50.1µM*,i
CCN(CC)Cc1cnc2c(C(=O)NCC(C)c3ccccc3)cnn2c1 (centres undefined),-2.6%,-0.8%,u,i
CC1(C(=O)NC2CCOCC2)CN(Cc2ccccc2)Cc2ccc(Nc3ccccc3)nc21 (centres undefined),31.6µM*,-12.6%,u,i
CC1=C[C@@H](CNCCN2CCOCC2)[C@H](C(C)C)C[C@H]1Cc1nnc(-c2ccc(C)cc2)o1,35.5µM*,-2.6%,39.8µM*,i
COc1ccc(-n2nc(C)c([C@@H]3C=C[C@@H](NCc4ccc(C(C)C)cc4)C3)c2C)cc1,31.6µM*,u,31.6µM*,25.1µM*
Cc1cc(C)cc(-c2ccc(CN3CCCC3C(=O)N3CCC(Cc4ccccc4)CC3)cc2)c1 (centres undefined),11.2µM*,x,20µM*,x
O=C(NCc1ccc(F)cc1)c1cn2cc(-c3ccccc3)sc2n1,u,x,79.4µM*,x
Cc1ccc(-c2cn3cc(C(=O)NCC(C)C)nc3s2)cc1,-39.8%[138 µM],x,u,x
Cc1ccc(Nc2ccnc(N3CCCC3C(=O)NCc3cccc(F)c3)n2)cc1 (centres undefined),-25.8%,x,u,x
CN(C)Cc1ccc2c(c1)c(OC(C)(C)C(=O)NC1CC1)nn2Cc1ccccc1,u,3.6%[70.6 µM],-23.4%[172 µM],i
O=[S+]1([O-])NC2(CCN(Cc3c[nH]c4ccccc34)CC2)COc2ccccc21,-19.4%,x,-28.4%,x
NC[C@H]1O[C@H](Cc2cc(-c3cccc(O)c3)on2)CC[C@@H]1O,i,2.51µM*,3.0%[172 µM],56.2µM*
Cc1cnc(CCNC(=O)C2(c3ccccc3)CC2)n1CC1CC1,-26.0%,x,-20.3%,x
COC(=O)C1=C(C)N=C2SC=C(CC(=O)NCCc3ccccc3)N2C1c1cccc(OC)c1 (centres undefined),u,-16.4%,44.7µM*,i
O=C1N(c2ccccc2)c2ccccc2C12CCN(Cc1cncs1)C2 (centres undefined),-16.7%,x,u,x
COc1ccc(NC(=O)N2CCC3(CC2)CN(c2ccccc2)C3=O)cc1OC,-29.8%,x,39.8µM*,x
CN1CCC(NC[C@H]2O[C@H](Cc3cc(-c4ccc(F)cc4)on3)CC[C@@H]2O)CC1,89.1µM*,u,u,i
CC1CCC(NC(=O)CN2C(=O)NC3(CCOCC3)C2=O)CC1 (centres undefined),-8.3%,-2.6%,4.0%,i
Cc1ccccc1CCN1CCCC(CN(C)C(=O)c2cc3ccccc3[nH]2)C1 (centres undefined),u,u,22.4µM*,i
CCCNC(=O)[C@@H]1Cc2cn(Cc3nccn3C)c3cccc(c23)[C@H](CC(C)C)N1,100µM*,-2.4%[70.6 µM],44.7µM*,i
O=C(NCc1ccc(Cl)cc1)c1ccc2nnc(-c3cccc(C(F)(F)F)c3)n2c1,u,x,14.1µM*,x

# High-throughput results from PubChem BioAssay.
